Our source for the binding signal values is paper PMC7862700, “An all-to-all approach to the identification of sequence-specific readers for epigenetic DNA modifications on cytosine”.

Common to all, as to experiment: DAPPL (digital affinity profiling via proximity ligation, sequencing); 10 mM Tris-HCl pH 7.5, 50 mM NaCl, 1 mM DTT, 4% glycerol, room temperature, 30 min; GST-TFs on glutathione beads, 16-mer random dsDNA library, 0.1% formaldehyde crosslink after washing; high values mean tight binding
One assay concerns the target T1, FLI1 (Homo sapiens, UniProt Q01543 1-452).
T1 sequence: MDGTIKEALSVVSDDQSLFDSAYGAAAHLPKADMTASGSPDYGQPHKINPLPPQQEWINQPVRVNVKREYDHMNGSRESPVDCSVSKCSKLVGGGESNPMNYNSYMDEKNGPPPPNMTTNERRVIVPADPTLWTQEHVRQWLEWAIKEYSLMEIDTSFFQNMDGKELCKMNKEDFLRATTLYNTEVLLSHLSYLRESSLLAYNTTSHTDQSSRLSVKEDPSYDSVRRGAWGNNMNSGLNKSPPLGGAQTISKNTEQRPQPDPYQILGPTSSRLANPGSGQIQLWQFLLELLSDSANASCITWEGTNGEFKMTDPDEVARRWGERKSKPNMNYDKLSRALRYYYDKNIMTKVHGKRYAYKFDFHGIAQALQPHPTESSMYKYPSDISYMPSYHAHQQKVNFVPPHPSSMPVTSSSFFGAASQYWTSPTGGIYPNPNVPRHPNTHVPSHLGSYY
The conditions noted are these: protein: recombinant; tags: N-terminal GST; dsDNA, one strand shown. In short, it runs like this:
(§1)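 Each value of binding signal is a hexamer's read frequency for a factor divided by the same hexamer's frequency in the tag-only sample. Barcoded, bead-captured GST fusions of human transcription factors made in yeast were pooled with that sample and incubated with 200 nmole of a random double-stranded 16-mer DNA library in Tris/NaCl/DTT/glycerol buffer at room temperature for 30 min. Washing, 0.1% formaldehyde crosslinking, proximity ligation, PCR and Illumina NextSeq500 sequencing followed.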

A further assay deals with T2, ELK1 (Homo sapiens, UniProt P19419 1-428).
T2 sequence: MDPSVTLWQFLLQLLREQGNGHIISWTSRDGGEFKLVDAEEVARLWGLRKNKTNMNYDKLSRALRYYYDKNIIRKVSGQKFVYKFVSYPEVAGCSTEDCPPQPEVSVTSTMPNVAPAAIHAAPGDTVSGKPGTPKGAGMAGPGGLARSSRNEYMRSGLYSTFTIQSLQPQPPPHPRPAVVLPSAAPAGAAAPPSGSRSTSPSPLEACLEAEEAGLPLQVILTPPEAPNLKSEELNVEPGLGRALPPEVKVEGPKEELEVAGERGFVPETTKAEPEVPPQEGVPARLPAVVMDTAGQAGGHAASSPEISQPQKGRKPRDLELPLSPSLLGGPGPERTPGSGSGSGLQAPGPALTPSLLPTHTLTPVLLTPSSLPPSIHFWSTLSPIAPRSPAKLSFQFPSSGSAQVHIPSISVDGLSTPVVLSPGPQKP
The conditions noted are these: protein: recombinant; tags: N-terminal GST; dsDNA, one strand shown. In short, it runs like this: as §1

The next assay addresses T3, ERG (Homo sapiens, UniProt P11308 1-479).
T3 sequence: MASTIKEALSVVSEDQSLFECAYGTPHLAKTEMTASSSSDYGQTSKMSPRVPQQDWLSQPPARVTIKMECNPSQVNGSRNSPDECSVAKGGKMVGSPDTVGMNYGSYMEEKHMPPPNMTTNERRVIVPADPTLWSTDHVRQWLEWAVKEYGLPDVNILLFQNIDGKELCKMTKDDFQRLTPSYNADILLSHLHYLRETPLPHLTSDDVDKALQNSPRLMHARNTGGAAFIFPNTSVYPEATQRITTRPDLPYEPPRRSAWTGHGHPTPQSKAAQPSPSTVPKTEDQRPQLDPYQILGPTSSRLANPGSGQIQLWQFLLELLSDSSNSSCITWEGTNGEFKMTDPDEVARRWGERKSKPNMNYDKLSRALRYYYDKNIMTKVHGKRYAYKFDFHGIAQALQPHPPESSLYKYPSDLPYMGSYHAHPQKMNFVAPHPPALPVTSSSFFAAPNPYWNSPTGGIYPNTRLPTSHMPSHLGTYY
The conditions noted are these: protein: recombinant; tags: N-terminal GST; dsDNA, one strand shown. In short, it runs like this:
as §1

In a further assay the target is ELF1 (Homo sapiens, UniProt P32519 1-619). To be noted: protein: recombinant; tags: N-terminal GST; dsDNA, one strand shown. The essentials: as §1
Chain of ELF1 (P32519 whole entry): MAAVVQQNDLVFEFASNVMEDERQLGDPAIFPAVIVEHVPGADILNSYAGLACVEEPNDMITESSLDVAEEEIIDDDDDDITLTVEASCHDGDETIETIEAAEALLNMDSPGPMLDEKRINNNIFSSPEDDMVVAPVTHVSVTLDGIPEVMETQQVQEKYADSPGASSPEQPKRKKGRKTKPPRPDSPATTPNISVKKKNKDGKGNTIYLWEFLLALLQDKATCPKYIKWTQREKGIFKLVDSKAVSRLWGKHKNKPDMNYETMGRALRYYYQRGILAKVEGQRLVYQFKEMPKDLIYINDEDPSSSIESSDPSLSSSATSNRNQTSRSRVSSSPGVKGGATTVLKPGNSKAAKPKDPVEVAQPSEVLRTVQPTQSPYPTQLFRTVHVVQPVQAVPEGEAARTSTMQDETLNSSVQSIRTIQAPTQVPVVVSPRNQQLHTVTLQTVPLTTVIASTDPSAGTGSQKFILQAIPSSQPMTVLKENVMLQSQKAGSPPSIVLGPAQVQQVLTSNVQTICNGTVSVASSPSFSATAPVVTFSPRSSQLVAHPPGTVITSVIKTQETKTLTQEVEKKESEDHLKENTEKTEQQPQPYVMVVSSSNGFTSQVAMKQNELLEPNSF
A further assay deals with T4, EHF (Homo sapiens, UniProt Q9NZC4 1-300).
T4 sequence: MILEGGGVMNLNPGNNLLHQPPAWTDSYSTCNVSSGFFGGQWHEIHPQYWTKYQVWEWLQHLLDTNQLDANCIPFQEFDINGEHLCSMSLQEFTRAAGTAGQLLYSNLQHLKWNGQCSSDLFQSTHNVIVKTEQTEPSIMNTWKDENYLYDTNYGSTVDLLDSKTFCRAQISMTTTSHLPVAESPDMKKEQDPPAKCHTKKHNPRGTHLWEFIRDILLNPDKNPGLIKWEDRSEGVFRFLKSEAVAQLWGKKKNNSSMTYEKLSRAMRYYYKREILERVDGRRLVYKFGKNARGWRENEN
To be noted: protein: recombinant; tags: N-terminal GST; dsDNA, one strand shown. The essentials: as §1

A further assay has as its target SPI1 (Homo sapiens, UniProt P17947 1-270). The conditions noted are these: protein: recombinant; tags: N-terminal GST; dsDNA, one strand shown. The essentials: as §1
In the next assay the target is SPIB (Homo sapiens, UniProt Q01892 1-262). The conditions noted are these: protein: recombinant; tags: N-terminal GST; dsDNA, one strand shown. In short, it runs like this:
as §1

The target of another assay is T5, ELK3 (Homo sapiens, UniProt P41970 1-407).
T5 sequence: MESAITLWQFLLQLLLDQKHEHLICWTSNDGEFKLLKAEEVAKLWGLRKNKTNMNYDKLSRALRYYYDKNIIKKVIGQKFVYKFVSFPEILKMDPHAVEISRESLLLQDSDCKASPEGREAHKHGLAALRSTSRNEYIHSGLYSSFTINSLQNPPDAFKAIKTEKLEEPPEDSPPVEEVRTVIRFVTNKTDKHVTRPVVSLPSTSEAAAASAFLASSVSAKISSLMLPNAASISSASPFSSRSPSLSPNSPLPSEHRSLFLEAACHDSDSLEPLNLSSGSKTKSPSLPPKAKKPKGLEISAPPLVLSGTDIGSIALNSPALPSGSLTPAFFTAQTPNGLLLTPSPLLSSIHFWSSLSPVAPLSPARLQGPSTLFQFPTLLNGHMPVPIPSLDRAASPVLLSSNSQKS
To be noted: protein: recombinant; tags: N-terminal GST; dsDNA, one strand shown. In short, it runs like this: as §1

The target of a further assay is T6, FEV (Homo sapiens, UniProt Q99581 1-238).
T6 sequence: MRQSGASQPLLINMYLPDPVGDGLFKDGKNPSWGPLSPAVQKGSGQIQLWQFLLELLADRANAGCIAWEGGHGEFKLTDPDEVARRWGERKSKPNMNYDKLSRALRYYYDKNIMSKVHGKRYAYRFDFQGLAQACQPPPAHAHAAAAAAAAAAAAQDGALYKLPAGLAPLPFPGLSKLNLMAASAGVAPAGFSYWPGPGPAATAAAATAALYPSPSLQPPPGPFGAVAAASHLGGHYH
The conditions noted are these: protein: recombinant; tags: N-terminal GST; dsDNA, one strand shown. In short, it runs like this:
as §1

The next assay deals with ETV5 (Homo sapiens, UniProt P41161 1-510). To be noted: protein: recombinant; tags: N-terminal GST; dsDNA, one strand shown. The essentials: as §1
Chain of ETV5 (P41161 whole entry): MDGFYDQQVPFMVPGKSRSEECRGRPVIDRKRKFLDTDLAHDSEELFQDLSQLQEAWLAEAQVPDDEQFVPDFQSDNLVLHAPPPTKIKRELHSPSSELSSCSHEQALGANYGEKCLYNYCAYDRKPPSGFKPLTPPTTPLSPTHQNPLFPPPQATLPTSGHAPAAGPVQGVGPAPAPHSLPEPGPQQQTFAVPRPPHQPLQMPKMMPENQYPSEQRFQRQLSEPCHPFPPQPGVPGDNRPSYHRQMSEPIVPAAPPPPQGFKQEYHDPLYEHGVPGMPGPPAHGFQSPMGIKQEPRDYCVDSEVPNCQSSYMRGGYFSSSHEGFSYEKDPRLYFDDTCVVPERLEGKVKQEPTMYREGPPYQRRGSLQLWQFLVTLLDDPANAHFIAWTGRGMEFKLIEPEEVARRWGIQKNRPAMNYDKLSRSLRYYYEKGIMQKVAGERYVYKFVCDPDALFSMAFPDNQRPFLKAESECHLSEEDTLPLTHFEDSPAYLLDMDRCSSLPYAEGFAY
The target of a further assay is HSF1 (Homo sapiens, UniProt Q00613 1-529). The conditions noted are these: protein: recombinant; tags: N-terminal GST; chain copies: 3; dsDNA, one strand shown. In short, it runs like this: as §1
Chain of HSF1 (Q00613 whole entry): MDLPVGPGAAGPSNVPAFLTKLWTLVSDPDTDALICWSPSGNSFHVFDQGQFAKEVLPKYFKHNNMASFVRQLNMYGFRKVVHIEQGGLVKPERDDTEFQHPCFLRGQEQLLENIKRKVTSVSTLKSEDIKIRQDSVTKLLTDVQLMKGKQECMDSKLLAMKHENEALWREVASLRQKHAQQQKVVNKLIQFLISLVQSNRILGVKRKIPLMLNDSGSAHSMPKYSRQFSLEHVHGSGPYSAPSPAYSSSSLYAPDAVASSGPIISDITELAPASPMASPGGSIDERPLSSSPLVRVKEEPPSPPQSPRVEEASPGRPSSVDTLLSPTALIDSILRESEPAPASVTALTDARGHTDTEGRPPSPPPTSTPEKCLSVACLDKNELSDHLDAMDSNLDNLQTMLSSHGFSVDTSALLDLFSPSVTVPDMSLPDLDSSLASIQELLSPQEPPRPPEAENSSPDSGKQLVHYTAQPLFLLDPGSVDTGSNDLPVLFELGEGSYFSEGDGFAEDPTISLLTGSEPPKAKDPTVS
The next assay has as its target ELF4 (Homo sapiens, UniProt Q99607 1-663). To be noted: protein: recombinant; tags: N-terminal GST; dsDNA, one strand shown. The essentials: as §1
A further assay deals with T7, ELK4 (Homo sapiens, UniProt P28324-2 1-405).
T7 sequence: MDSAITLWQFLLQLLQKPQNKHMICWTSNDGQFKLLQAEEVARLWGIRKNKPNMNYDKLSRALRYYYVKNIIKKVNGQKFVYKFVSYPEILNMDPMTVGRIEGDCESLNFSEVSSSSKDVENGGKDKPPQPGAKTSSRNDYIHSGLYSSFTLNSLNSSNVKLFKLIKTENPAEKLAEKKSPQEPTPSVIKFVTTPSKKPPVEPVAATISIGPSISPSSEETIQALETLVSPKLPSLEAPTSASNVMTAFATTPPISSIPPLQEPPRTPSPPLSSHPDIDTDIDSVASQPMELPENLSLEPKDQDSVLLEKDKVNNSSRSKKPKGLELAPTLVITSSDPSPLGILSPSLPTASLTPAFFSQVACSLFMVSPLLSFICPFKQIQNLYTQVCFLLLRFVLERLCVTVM
The conditions noted are these: protein: recombinant; tags: N-terminal GST; dsDNA, one strand shown. The essentials: as §1

A further assay has as its target T8, ETV2 (Homo sapiens, UniProt O00321 1-342).
T8 sequence: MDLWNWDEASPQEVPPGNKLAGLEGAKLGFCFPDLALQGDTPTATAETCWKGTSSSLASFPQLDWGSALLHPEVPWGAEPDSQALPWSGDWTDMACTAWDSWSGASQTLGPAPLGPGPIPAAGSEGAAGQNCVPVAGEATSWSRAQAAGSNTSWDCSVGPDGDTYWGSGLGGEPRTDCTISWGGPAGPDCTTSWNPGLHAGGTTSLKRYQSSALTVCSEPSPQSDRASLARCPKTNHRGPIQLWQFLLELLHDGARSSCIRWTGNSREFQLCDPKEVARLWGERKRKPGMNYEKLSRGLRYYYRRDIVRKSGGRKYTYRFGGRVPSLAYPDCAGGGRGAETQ
To be noted: protein: recombinant; tags: N-terminal GST; dsDNA, one strand shown. In short, it runs like this: as §1

Another assay has as its target T9, ELF3 (Homo sapiens, UniProt P78545 1-371).
T9 sequence: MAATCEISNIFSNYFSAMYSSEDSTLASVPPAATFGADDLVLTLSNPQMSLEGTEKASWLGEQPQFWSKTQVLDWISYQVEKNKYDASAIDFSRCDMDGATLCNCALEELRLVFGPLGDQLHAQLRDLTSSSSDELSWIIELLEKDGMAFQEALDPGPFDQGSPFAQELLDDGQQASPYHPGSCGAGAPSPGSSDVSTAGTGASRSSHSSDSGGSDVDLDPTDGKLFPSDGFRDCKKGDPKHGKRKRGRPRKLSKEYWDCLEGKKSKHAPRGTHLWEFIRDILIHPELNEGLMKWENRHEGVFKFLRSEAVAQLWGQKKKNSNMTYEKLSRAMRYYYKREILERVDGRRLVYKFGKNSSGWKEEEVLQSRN
The conditions noted are these: protein: recombinant; tags: N-terminal GST; dsDNA, one strand shown. The essentials: as §1

The target in a further assay is CRX (Homo sapiens, UniProt O43186 1-299). The conditions noted are these: protein: recombinant; tags: N-terminal GST; dsDNA, one strand shown. In short, it runs like this:
as §1

The target of another assay is ETV1 (Homo sapiens, UniProt P50549 1-477). The conditions noted are these: protein: recombinant; tags: N-terminal GST; dsDNA, one strand shown. The essentials: as §1
Chain of ETV1 (P50549 whole entry): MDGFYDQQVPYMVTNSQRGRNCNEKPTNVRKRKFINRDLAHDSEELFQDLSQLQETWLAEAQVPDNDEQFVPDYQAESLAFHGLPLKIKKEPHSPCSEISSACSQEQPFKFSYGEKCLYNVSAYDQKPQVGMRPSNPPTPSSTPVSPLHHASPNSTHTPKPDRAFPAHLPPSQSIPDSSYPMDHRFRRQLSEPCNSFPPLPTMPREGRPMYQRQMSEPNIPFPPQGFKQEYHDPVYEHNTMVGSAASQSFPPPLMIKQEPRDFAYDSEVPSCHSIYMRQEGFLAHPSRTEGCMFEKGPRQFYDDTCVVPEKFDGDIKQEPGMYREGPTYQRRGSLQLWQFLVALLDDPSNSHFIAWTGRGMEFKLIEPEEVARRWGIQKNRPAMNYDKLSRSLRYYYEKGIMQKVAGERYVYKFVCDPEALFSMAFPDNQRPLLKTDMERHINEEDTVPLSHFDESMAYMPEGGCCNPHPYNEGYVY

Chain of CRX (O43186 whole entry): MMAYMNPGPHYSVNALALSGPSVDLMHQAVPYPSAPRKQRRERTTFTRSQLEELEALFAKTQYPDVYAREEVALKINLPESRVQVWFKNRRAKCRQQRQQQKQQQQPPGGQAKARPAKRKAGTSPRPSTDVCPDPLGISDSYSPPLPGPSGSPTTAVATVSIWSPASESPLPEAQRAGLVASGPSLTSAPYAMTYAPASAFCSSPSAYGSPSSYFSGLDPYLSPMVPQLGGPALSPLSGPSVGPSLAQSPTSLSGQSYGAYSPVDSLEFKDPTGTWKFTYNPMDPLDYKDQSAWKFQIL
Chain of SPIB (Q01892 whole entry): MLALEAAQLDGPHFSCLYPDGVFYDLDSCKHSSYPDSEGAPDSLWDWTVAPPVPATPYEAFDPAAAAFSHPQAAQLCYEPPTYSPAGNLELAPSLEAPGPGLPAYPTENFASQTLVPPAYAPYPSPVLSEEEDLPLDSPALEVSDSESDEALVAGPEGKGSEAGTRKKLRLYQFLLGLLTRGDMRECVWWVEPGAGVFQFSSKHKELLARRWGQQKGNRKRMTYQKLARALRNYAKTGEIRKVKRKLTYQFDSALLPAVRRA
Chain of ELF4 (Q99607 whole entry): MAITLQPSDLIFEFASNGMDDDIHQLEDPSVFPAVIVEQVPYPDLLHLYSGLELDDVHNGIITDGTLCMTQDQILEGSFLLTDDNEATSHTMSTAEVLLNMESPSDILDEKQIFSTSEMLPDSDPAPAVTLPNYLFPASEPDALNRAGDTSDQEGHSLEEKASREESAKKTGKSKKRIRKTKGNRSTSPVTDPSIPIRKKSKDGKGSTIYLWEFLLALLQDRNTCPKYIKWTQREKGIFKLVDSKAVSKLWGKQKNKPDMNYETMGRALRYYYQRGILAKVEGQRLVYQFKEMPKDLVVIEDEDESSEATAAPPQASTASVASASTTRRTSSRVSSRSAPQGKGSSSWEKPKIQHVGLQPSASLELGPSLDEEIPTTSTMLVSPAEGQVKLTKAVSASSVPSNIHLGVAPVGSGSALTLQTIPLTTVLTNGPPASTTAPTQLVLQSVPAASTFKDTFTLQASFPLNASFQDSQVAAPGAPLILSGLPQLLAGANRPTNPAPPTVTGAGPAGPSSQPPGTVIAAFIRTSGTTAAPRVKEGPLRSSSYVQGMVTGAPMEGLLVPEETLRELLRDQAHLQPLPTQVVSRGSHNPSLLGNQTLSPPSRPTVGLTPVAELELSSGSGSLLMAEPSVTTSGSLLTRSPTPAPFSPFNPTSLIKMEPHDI

As to TAACAG, the binding signal with FLI1 was 1.06 fold enrichment (6-mer frequency, TF over GST control); with ELK1, 1.05 fold enrichment (6-mer frequency, TF over GST control); in the assay with ERG, 1.01 fold enrichment (6-mer frequency, TF over GST control); with ELF1, 1.09 fold enrichment (6-mer frequency, TF over GST control); with EHF it was 1.07 fold enrichment (6-mer frequency, TF over GST control); with SPI1 it was 1.11 fold enrichment (6-mer frequency, TF over GST control). Further, the binding signal with SPIB is 1.09 fold enrichment (6-mer frequency, TF over GST control); with ELK3, 1.07 fold enrichment (6-mer frequency, TF over GST control); with FEV, 1.05 fold enrichment (6-mer frequency, TF over GST control); with ETV5 it was 1.04 fold enrichment (6-mer frequency, TF over GST control); with HSF1, 1.02 fold enrichment (6-mer frequency, TF over GST control); in the assay with ELF4, 1.09 fold enrichment (6-mer frequency, TF over GST control). In addition, the binding signal was 1.12 fold enrichment (6-mer frequency, TF over GST control) with ELK4; 1.02 fold enrichment (6-mer frequency, TF over GST control) with ETV2; 1.09 fold enrichment (6-mer frequency, TF over GST control) with ELF3; 1.3 fold enrichment (6-mer frequency, TF over GST control) with CRX; 1.09 fold enrichment (6-mer frequency, TF over GST control) in the assay with ETV1.
